Source: PubChem BioAssay (NCATS)
Results filed as inconclusive are left out. The source made the active and inactive calls. Calls follow the shape of the dose curve; as a rule, active = well fitted inhibition curve with a large enough effect; inconclusive = small, poorly fitted or top-dose-only effect; inactive = no such curve, though single readings can be large or run the other way. *1 amine or outer side, *2 acyl side, *3 side chain or, on linkers, in order; H or OH if unused. Where a SMILES comes first, the peptide text is derived from it. Bridges are numbered along the chain shown (N, C = ends). [ ]: non-standard residue; d: D form. The star is where a group is joined. pTerphenylCO(4''-OnC5H11) = CCCCCOc1ccc(-c2ccc(-c3ccc(C(=O)*)cc3)cc2)cc1; Orn(4R-OH,5R-OH) = O=C([C@H](C[C@@H](O)[C@@H](O)N[*:3])N[*:1])[*:2]; hTyr(3S-OH,4S-OH) = N[C@H](C(=O)O)[C@H](O)[C@@H](O)c1ccc(O)cc1; Pro(3S-OH,4S-Me) = C[C@H]1CN[C@H](C(=O)O)[C@H]1O; Hyp = O=C(O)[C@@H]1C[C@@H](O)CN1

Test: P-glycoprotein substrates identified in KB-3-1 adenocarcinoma cell line, qHTS therapeutic library screen (AID 1346986); also: nearly all actives have a fitted effect of over 60% in size;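 also: potency is for cytotoxicity meaning loss of cell viability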
Conditions: KB-3-1 parental cells viability, CellTiter-Glo, 72 h; series mostly up to 44.5 µM; activity change, negative = cytotoxicity: at the top concentration
In short: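 Compounds were tested in dose-response against KB-3-1 and KB-8-5-11 cells at 37 degree C for 72 h, and viability was measured by luminescence. AC50 values came from curve fitting with class-based activity calls.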
% is scaled to controls: 0 for no effect and ±100 for the full control effect; potency is read from the fitted curve at half-maximal effect.

Compound	outcome	Potency	activity change, negative = cytotoxicity
COc1ccc(-c2c(C)nn3c(NCCN4CCOCC4)cc(C)nc23)cc1OC	inactive	–	–
N#Cc1ccnc(Nc2cc(C3CCN(C4COC4)CC3)cc(N3CCC(F)(F)C3)n2)c1	–	6.51 µM (active)	–
CCN(Cc1cc(Nc2nc(C)cn3c(-c4cn[nH]c4)cnc23)sn1)C(C)(C)CO	–	0.0103 µM (active)	–
C/C=C(/C=C(C)/C=C/C=C/C=C(\C)C(=O)C12OC1C(O)(CCO)NC2=O)C(=O)OC (centres undefined)	inactive [at 17.4 µM]	–	–
COC1C(OC(=O)/C=C/C=C/C=C/C=C/C(=O)O)CCC2(CO2)C1C1(C)OC1CC=C(C)C (centres undefined)	inactive [at 17.4 µM]	–	–
C/C(=N\N=C(N)N)c1cc(NC(=O)CCCCCCCCC(=O)Nc2cc(/C(C)=N/N=C(N)N)cc(/C(C)=N/N=C(N)N)c2)cc(/C(C)=N/N=C(N)N)c1	–	14.6 µM (active)	–
CC1=C(c2ccc(NC(=O)c3c(F)cccc3F)cc2)CN(c2nccs2)CC1	inactive	–	–
COc1cc2ncnc(Nc3cccc(I)c3)c2cc1OC	–	6.51 µM (active)	–
Cc1nc(NC(=O)N2CCCC2C(N)=O)sc1-c1ccnc(C(C)(C)C(F)(F)F)c1 (centres undefined)	–	23.1 µM (active)	–
CC(=O)c1c(C)cc2cccc(O)c2c1O[C@@H]1O[C@H](CO)[C@@H](O)[C@H](O)[C@H]1O	inactive	–	–
Cn1ncnc1[C@@H]1c2n[nH]c(=O)c3cc(F)cc(c23)N[C@H]1c1ccc(F)cc1	inactive	–	–
CCN(CC)C(=O)C(c1ccccc1)N1CCN(c2ccc(NC(=O)c3ccccc3-c3cccnc3)cc2F)CC1 (centres undefined)	inactive	–	–
COc1cc2c(cc1O)C1(Cc3ccc4c(c3C1O)OCO4)[N+](C)([O-])CC2 (centres undefined)	inactive	–	–
CC1(C)CN(C(=O)c2ccc(-c3cccc4nc(NC(=O)C5CC5)nn34)cc2)C1	inactive	–	–
COc1cc2ncnc(Oc3ccc(CC(=O)Nc4cnn(C(C)C)c4)cc3)c2cc1OC	–	–	-1.91% (inactive)
O=C(/C=C/c1ccccc1O)O[C@@H]1O[C@H](CO)[C@@H](O)[C@H](O)[C@H]1O	inactive	–	–
CC/C(C)=C/C(=O)OC1C(OC2(C)CCC3C(C4C(C)CCC42)C3(C)C)OC(C)C(O)C1O (centres undefined)	inactive [at 17.4 µM]	–	–
NC(=O)c1nc(Nc2ccccc2)sc1NC(=O)C1CCCCC1	inactive	–	–
CCC/C=C/C(=O)O[C@H]1CC(C)(C)CC2[C@@]13[C@H](O)C[C@]1(C)[C@@]2(CCC2[C@@]4(C)CC[C@H](O[C@@H]5O[C@H](C(=O)O)[C@@H](O)[C@H](O[C@@H]6O[C@H](CO)[C@H](O)[C@H](O)[C@H]6O[C@@H]6O[C@@H](C)[C@H](O)[C@@H](O)[C@H]6O[C@@H]6OC[C@](O)(CO)[C@H]6O)[C@H]5O[C@@H]5O[C@H](CO)[C@H](O)[C@H](O)[C@H]5O)C(C)(C)C4CC[C@]21C)O[C@H]3O (some centres undefined)	inactive [at 9.29 µM]	–	–
CCCCCOc1ccc(-c2ccc(-c3ccc(C(=O)N[C@H]4C[C@@H](O)[C@@H](O)NC(=O)[C@@H]5[C@@H](O)[C@@H](C)CN5C(=O)[C@H]([C@@H](C)O)NC(=O)[C@H]([C@H](O)[C@@H](O)c5ccc(O)cc5)NC(=O)[C@@H]5C[C@@H](O)CN5C(=O)[C@H]([C@@H](C)O)NC4=O)cc3)cc2)cc1 ({pTerphenylCO(4''-OnC5H11)}-[Orn(4R-OH,5R-OH)]T[Hyp][hTyr(3S-OH,4S-OH)]T[Pro(3S-OH,4S-Me)]; lactam 1-C)	inactive [at 17.4 µM]	–	–

Compound	outcome	Potency	activity change, negative = cytotoxicity
C=C1C(=O)O[C@@H]2C[C@@]3(C)C[C@@H](O)C[C@H](C)C3=C[C@H]12	inactive	–	–
CC(C)(F)CC(NC(c1ccc(-c2ccc(S(C)(=O)=O)cc2)cc1)C(F)(F)F)C(=O)NC1(C#N)CC1 (centres undefined)	inactive	–	–
Cc1nc(NC(=O)N2CCC[C@H]2C(N)=O)sc1-c1ccnc(C(C)(C)C(F)(F)F)c1	–	11.6 µM (active)	–
COc1ccc2[nH]c(=O)c3c(c2c1)OC(C)(C)C=C3	inactive	–	–
CCN(Cc1ccccc1)C(=O)Cn1c(=O)n(C)c2cnc(-c3ccccc3)nc21	inactive	–	–
CCC(C)/C=C(C)/C=C/C1=CC2=C(Cl)C(=O)C(C)(OC(C)=O)C(=O)C2(O)C(OC)O1 (centres undefined)	inactive [at 17.4 µM]	–	–
C=C1C(=O)O[C@@H]2/C=C(\CO)CC/C=C(\CO)[C@H](OC(C)=O)C(OC(=O)C(C)CC)C12 (some centres undefined)	inactive [at 17.4 µM]	–	–
COc1cc2ncc(-c3ccccc3)nc2cc1OC	–	7.31 µM (active)	–
CC(C)S(=O)(=O)c1ccc2nccc(Nc3ccc4scnc4c3)c2c1	inactive	–	–
CC(=O)O[C@@H]1CC2C(/C=C(\C)C(=O)[C@@]3(O)C[C@@H](C)[C@H](OC(=O)c4ccccc4)C3/C=C/1C)C2(C)C (some centres undefined)	inactive [at 17.4 µM]	–	–
COc1c(C)cc(NC(=O)c2nn(Cc3ccc(F)cc3)c3c2CN(C(=O)c2ccc[nH]2)C[C@]3(C)C(N)=O)cc1C	inactive [at 9.29 µM]	–	–
N#Cc1ccc2ncnc(NCCc3ccccc3)c2c1	–	16.4 µM (active)	–
COc1cc(/C=C2\CC[C@H]3COC[C@@H](c4cc(F)c(F)c(F)c4)N3C2=O)ccc1-n1cnc(C)c1	inactive	–	–
COC1CC(O[C@H]2CC[C@]3(C)C4CC[C@@]5(C)C(=O)[C@]4(CC[C@@H]3C2)CC[C@@H]5C2=CC(=O)OC2)OC(C)C1OC1OC(COC2OC(CO)C(O)C(O)C2O)C(O)C(O)C1O (some centres undefined)	–	3.48 µM (active)	–
CC#CC(=O)Nc1ccc2ncnc(Nc3cccc(Br)c3)c2c1	–	10.3 µM (active)	–
CC1(C)C2CCC(CO[C@@H]3O[C@H](CO[C@@H]4OC[C@](O)(CO)[C@H]4O)[C@@H](O)[C@H](O)[C@H]3O)C1C2 (some centres undefined)	inactive [at 17.4 µM]	–	–
C[C@H]1CC[C@@]2(OC1)O[C@H]1CC3[C@@H]4CC[C@@H]5C[C@@H](O[C@@H]6O[C@H](CO)[C@@H](O[C@@H]7O[C@H](CO[C@@H]8OC[C@@H](O)[C@H](O)[C@H]8O)[C@@H](O[C@@H]8O[C@H](CO)[C@H](O)[C@H](O)[C@H]8O)[C@H](O)[C@H]7O)[C@H](O)[C@H]6O)CC[C@]5(C)C4CC[C@]3(C)[C@H]1[C@@H]2C (some centres undefined)	inactive [at 9.29 µM]	–	–
CCN1CCC[C@@H]1CNC(=O)c1ccc2c(c1)NC(=O)c1cccc(C)c1S2	inactive	–	–
Cn1cc(C2=C(c3coc4ccccc34)C(=O)NC2=O)c2cc(Br)ccc21	inactive	–	–
